# Shown are actives, neighbours in structure and some others; about 5.2% of the full set was active somewhere.
# FBPA coupling cs: qHTS Assay for Inhibitors of Fructose-1,6-bisphosphate Aldolase from Giardia Lamblia: Coupling assay counterscreen. coupling enzyme system counterscreen, AmpLite Red fluorescence. actives 0.67% (n = 290,000). activity change, negative = inhibition, % at 58.2 µM, hits read low; in the data active means activity change below about -30%
#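 Compounds tested against the coupling enzymes alone at 57.5 uM final; readout was AmpLite Red fluorescence (525/598 nm) after 20 min at RT.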
# Tau fluor cs: Counterscreen qHTS for Inhibitors of Tau Fibril Formation, Fluorescence Polarization | tau K18 P301L Alexa594 fluorescence, heparin fibrillization | AID 1463, 2008 | Potency, µM (doses to about 57.7 µM) | actives 0.93% (n = 280,000); further: nearly all actives have a fitted effect of over 55% in size
#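 Human tau K18 P301L (15 uM unlabeled, 0.24 uM Alexa 594-labeled) in 100 mM sodium acetate pH 7 with 20 uM heparin, 6 hr at 37 C. ThT 30 uM added, 1 hr ambient; Alexa 594 FP and total fluorescence read at 555/632 nm.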
# Sfp PPTase inh: qHTS Assay for Inhibitors of Bacillus subtilis Sfp phosphopantetheinyl transferase (PPTase) | actives 3.5% (n = 310,000) | 4'-phosphopantetheinyl transferase ffp (Bacillus subtilis), Q9F4F7 | Biochemical Sfp PPTase activity, qHTS | AID 1490, 2009 | Potency, µM, usual class: inhibitors;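 further: the enzyme is Sfp with the accession as filed and its product quenches rhodamine fluorescence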
#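 Compounds were incubated with enzyme (final 15 nM) for 15 min at room temperature before substrate addition started the reaction. Fluorescence at 525 nm excitation, 598 nm emission was recorded immediately and after 30 minutes.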
# Tau fibril ThT: qHTS for Inhibitors of Tau Fibril Formation, Thioflavin T Binding | Microtubule-associated protein tau (Homo sapiens), P10636 | recombinant tau K18 P301L, heparin-induced fibrillization, ThT fluorescence | Potency, µM (series often up to 57.4 µM), actives largely listed as inhibitors | actives 2.1% (n = 270,000); further: nearly all actives have a fitted effect of over 55% in size
# Target sequence (P10636 561-689 P618L limits assumed): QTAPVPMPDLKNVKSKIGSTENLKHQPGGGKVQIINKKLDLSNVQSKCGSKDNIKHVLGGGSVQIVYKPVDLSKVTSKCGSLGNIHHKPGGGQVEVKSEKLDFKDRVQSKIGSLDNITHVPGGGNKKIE
#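 Fibril formation assay: tau K18 P301L at 15 uM with trace Alexa 594 label, heparin inducer 20 uM, pH 7 sodium acetate buffer, 37 C for 6 hr; endpoint ThT signal.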
# Tau fibril FP: qHTS for Inhibitors of Tau Fibril Formation, Fluorescence Polarization; Microtubule-associated protein tau (Homo sapiens), P10636; K18 P301L tau heparin fibrillization, Alexa594 FP, 6 h; Potency, µM (highest dose often 57.7 µM), usual class: inhibitors; actives 0.39% (n = 280,000); further: nearly all actives have a fitted effect of over 55% in size
#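 Heparin (20 uM) drove fibril formation of recombinant tau K18 P301L, 15 uM unlabeled with 0.24 uM Alexa 594 label, for 6 hr at 37 C in 100 mM sodium acetate pH 7. Fluorescence polarization (555/632 nm) read 1 hr after 30 uM ThT.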
# A number is an active result; – = inactive; ? = inconclusive; · = no result given; [ ] = another dose, or the depositor's remark. Unless noted, the call rests on the fitted dose curve; in most records, active means well fitted curve in the direction sought with a large enough effect; inconclusive means small, poorly fitted or top-dose-only effect, or another doubt; inactive means no such curve, though single readings can be large; an effect the other way counts as inactive or inconclusive.
SMILES,FBPA coupling cs,Tau fluor cs,Sfp PPTase inh,Tau fibril ThT,Tau fibril FP
COc1ccc2c(c1)CCc1sc(NC(=O)c3cccc(Br)c3)nc1-2,·,?,·,?,–
COc1ccc2cc(C(c3nnnn3C(C)(C)C)N3CCc4ccccc4C3)c(=O)[nH]c2c1 (centres undefined),–,–,?,?,–
CCS(=O)(=O)c1ncc(Cl)c(C(=O)N(Cc2ccccc2)Cc2ccco2)n1,·,–,·,?,–
COc1cccc(CNC(=O)CCNS(=O)(=O)c2ccc3c(c2)CCCC(=O)N3)c1,·,–,·,–,–
Cc1cccc(CNC(=O)c2cccc(NC(=O)N3CCSc4ncccc43)c2)c1,·,–,·,–,–
O=C(NN1C(=O)C2C(C1=O)C1C=CC2C12CC2)c1ccncc1 (centres undefined),–,?,–,10µM,?
Cc1cc(C)c(C(=O)CSc2nnc(N)s2)cc1C,–,–,–,–,–
NS(=O)(=O)c1ccc(N/N=C/c2ccc[nH]2)c([N+](=O)[O-])c1,–,?,–,7.9µM,–
CCCc1cc(-c2nc(-c3ccc(Br)cc3)cs2)ccn1,–,–,?,?,–
C(=C\c1ccccc1)/CSc1nnc(-c2ccccn2)n1Cc1ccco1,–,–,32µM,–,–
Cc1ccc(NC(=O)Cn2c(=O)n(Cc3ccc4c(c3)OCO4)c(=O)c3ccc(C(=O)NC4CCCCC4)cc32)cc1,·,–,·,–,?
Cc1ccc2[nH]c(=O)c(C(c3nnnn3CC3CCCO3)N3CCc4ccccc4C3)cc2c1 (centres undefined),–,–,22µM,32µM,?
CCOC(=O)c1ccc(CN(Cc2ccc(F)cc2)S(=O)(=O)c2ccc(F)cc2)cc1,·,–,·,–,–
CCCCOC(=O)CNc1n[nH]c(=S)[nH]c1=O,–,–,56µM,–,–
CCOC(=O)c1cccc(NS(=O)(=O)c2ccc3[nH]c4c(c3c2)CCCC4)c1,·,10µM[quencher],·,–,–
CCCCCC/C(=N/O)c1ccccn1,–,–,–,–,–
CCOc1ccc(CCNC(=O)CCCn2nc(C)c3sc4ccccc4c3c2=O)cc1OCC,·,–,·,–,–
CN(C)c1ncc2nc(-c3ccccc3)c(=O)n(C[C@H]3CCCO3)c2n1,–,·,–,·,·
Cn1nnc2sc3c(c2c1=O)CCCC3,–,–,50µM,–,–
OCCN1CCN(c2ncnc3c2c(-c2ccccc2)cn3-c2ccc(Br)cc2)CC1,–,–,22µM,?,–
O=C(NC(=S)NNC(=O)c1cc2ccccc2cc1O)c1ccco1,–,–,–,13µM,–
NC(=O)CSc1nnc(-c2ccccn2)n1Cc1ccco1,–,–,–,–,–
COc1cccc([C@@H]2Oc3ccc(Br)cc3C(=O)[C@H]2OC(=O)Nc2ccc(C)c(Br)c2)c1,–,–,–,?,–
Cc1cc(C=C2C(=O)c3ccccc3C2=O)c(C)n1-c1cccc(C(=O)O)c1,–,–,–,16µM,–
CC(C)(C)c1ccc(C(=O)NC2(C(F)(F)F)C(=O)Nc3c2c(=O)[nH]c(=O)n3-c2ccccc2)cc1 (centres undefined),·,–,·,–,–
COC1=C2C[C@@H](C)C[C@H](OC)[C@H](O)[C@@H](C)/C=C(\C)[C@H](OC(N)=O)[C@@H](OC)/C=C\C=C(/C)C(=O)NC(=CC1=O)C2=O,-65,·,–,·,·
C/C(=C(/CCO)SS/C(CCO)=C(\C)N(C=O)Cc1cnc(C)nc1N)N(C=O)Cc1cnc(C)nc1N,·,·,–,·,·
Cc1cc(N2CCCCC2)nc2ccc(NC(=O)/C=C/c3ccccc3OC(C)C)cc12,·,7.08µM[quencher],·,?,–
CCCN(C(=O)c1cn(C)c(=O)c2cc(OC)c(OC)cc12)c1ccc(CC)cc1,·,–,·,–,–
CC1CCCN(C(=O)c2ccc3c(c2NCCO)C(=O)c2ccccc2C3=O)C1 (centres undefined),–,–,–,?,–

# Screening data as filed in PubChem BioAssay.
